PubChem BioAssay (Tox21)
Several values for one entry are separate records, joined by “and”; a condition that tells them apart may be missing. Identical values can stand only once. Results filed as inconclusive are left out. Entries that show only a call come without a potency. Where a structure was tested more than once in an assay, its records may differ in their call. Activity calls are given as the source filed them. Unless noted, calls follow the shape of the dose curve; as a rule, active = well fitted curve in the direction sought with a large enough effect in the repeat runs; inconclusive = weak or mixed curves; inactive = no such curve, though single readings can be large; an effect the other way counts as inactive or inconclusive.

Columns and labels:
[1] = biological target: Thyrotropin receptor (Homo sapiens) (UniProt P16473); assay: qHTS assay to identify small molecule antagonists of the thyroid stimulating hormone receptor (TSHR) signaling pathway (AID 1259385; calls by dose curve; also: nearly all actives have a fitted effect of over 20% in size)
Thyrotropin receptor (Homo sapiens), sequence (P16473 whole entry, looked up): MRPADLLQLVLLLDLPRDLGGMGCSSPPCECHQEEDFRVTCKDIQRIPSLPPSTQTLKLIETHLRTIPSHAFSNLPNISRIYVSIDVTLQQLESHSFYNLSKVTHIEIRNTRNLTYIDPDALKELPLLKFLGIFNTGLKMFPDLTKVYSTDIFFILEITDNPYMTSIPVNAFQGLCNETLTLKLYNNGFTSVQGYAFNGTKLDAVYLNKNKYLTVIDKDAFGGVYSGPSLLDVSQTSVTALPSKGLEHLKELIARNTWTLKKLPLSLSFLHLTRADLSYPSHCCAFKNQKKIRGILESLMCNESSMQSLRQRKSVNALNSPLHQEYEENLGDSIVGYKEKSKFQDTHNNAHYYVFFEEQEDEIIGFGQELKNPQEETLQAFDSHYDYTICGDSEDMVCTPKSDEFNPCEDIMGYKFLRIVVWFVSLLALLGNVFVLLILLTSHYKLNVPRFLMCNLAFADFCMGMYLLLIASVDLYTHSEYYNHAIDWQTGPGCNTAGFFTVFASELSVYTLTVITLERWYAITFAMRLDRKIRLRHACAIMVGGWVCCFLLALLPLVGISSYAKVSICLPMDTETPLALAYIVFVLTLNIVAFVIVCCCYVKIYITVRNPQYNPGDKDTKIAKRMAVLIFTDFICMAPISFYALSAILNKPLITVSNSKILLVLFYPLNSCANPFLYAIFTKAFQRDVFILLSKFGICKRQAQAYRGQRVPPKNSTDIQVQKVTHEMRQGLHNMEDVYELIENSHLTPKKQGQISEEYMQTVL
In short: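 TSHR-HEK293 cells were plated and held 18 h at 37C/5% CO2, then given compound plus Ro20-1724 and stimulated with TSH at 1.5 ng/mL final. After 30 min at room temperature, cAMP was detected with cAMP-d2/anti-cAMP-cryptate (1 h) by fluorescence.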

[2] = qHTS assay to identify small molecule agonists of the estrogen receptor alpha (ER-alpha) signaling pathway in the presence of an antagonist - cell viability counter screen (AID 1259386);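 also: cells exposed to compounds for 22 h at 37 °C before the viability read; nearly all actives have a fitted effect of over 30% in size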; also: potency is read from the fitted curve at half-maximal effect
In short: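 VM7Luc4E2 cells (endogenous full-length ER-alpha, 4×ERE-luciferase) were held 5 days in phenol red-free medium with 10% charcoal-stripped FBS, plated, then given 10.0nM ICI-182,780 and compounds at 15 concentrations for 22hr at 37C; viability read by CellTiter-Fluor fluorescence.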

[3] = biological target: Progesterone receptor (Homo sapiens) (UniProt P06401); assay: qHTS assay to identify small molecule antagonists of the progesterone receptor (PR) signaling pathway (AID 1346795; active = well fitted inhibition curve with a large enough effect in the signal ratio in the repeat runs, not every such curve was filed as active; the % refers to the signal ratio; also: potency is read from the fitted curve at half-maximal effect)
Progesterone receptor (Homo sapiens), sequence (P06401 whole entry, looked up): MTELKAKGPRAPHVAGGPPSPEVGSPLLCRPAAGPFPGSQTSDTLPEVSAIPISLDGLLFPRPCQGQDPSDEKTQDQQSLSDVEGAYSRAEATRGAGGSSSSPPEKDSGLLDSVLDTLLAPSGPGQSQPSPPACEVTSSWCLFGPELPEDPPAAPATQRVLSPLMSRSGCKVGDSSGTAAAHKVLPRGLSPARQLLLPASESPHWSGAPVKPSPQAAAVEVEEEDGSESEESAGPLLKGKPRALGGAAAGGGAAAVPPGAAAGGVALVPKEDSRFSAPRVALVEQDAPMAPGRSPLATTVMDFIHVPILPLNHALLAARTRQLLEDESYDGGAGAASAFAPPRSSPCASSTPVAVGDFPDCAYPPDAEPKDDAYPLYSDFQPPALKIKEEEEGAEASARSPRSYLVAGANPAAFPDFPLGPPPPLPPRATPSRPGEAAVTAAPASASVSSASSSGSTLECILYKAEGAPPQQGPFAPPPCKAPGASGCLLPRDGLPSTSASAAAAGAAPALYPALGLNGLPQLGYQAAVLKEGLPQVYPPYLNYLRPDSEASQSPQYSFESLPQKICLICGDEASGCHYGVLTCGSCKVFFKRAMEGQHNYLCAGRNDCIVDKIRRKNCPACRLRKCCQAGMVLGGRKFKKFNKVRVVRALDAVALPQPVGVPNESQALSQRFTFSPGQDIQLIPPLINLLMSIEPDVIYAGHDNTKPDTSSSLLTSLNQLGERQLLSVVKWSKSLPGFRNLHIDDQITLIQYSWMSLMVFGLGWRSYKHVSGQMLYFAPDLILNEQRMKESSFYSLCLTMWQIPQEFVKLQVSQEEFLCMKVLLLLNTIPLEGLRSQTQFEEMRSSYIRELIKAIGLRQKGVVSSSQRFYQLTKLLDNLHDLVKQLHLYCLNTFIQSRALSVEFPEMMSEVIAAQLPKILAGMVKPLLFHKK
In short: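 Antagonist mode: compounds tested against 1 nM (final) promegestone stimulation in HEK293T cells expressing PR-UAS-bla reporter, 16 hr at 37C, 5% CO2; beta-lactamase activity detected via B/G FRET substrate after 2 hr at room temperature.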

[4] = qHTS assay to identify small molecule antagonists of the progesterone receptor (PR) signaling pathway - cell viability counter screen (AID 1346798); also: nearly all actives have a fitted effect of over 50% in size; also: potency is read from the fitted curve at half-maximal effect
In short: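 Counter screen for cytotoxicity: viability of PR-UAS-bla HEK293T cells was measured with CellTiter-Glo luminescence following 16 hr compound exposure in the presence of R5020.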

[5] = qHTS assay to identify small molecule agonists of the progesterone receptor (PR) signaling pathway - cell viability counter screen (AID 1346799; calls by dose curve; also: nearly all actives have a fitted effect of over 45% in size; also: potency is read from the fitted curve at half-maximal effect)
In short: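 Cells (PR-UAS-bla HEK293T) are plated at 3,000/well in 2% charcoal-stripped FBS medium, rested 6 hr, dosed and incubated 16 hr at 37C. CellTiter-Glo is then added and luminescence measured after 30 min at room temperature.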

[6] = qHTS assay to identify small molecule antagonists of the TGF-beta/Smad signaling pathway - cell viability counter screen (AID 1346824); also: nearly all actives have a fitted effect of over 50% in size
In short: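 SBE-bla HEK 293T cells were plated overnight at 37 C, then given compounds in DMSO plus TGF-beta1 (added as 0.25 ng/mL solution) for 5 hr. After the bla read, CellTiter-Glo was added to the same wells and luminescence read after 30 min at room temperature.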

[7] = qHTS assay to identify small molecule agonists of the TGF-beta/Smad signaling pathway - cell viability counter screen (AID 1346829); also: top concentration of the series differs between compounds; nearly all actives have a fitted effect of over 45% in size
In short: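 Cytotoxicity counter screen: CellTiter-Glo luminescence (30 min, room temperature) measured in the SBE-bla HEK 293T reporter wells after 5 hr compound treatment at 37 C and the 2 hr substrate step.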

[8] = qHTS assay to identify small molecule agonists of the TGF-beta/Smad signaling pathway (AID 1346859; active = well fitted activation curve with a large enough effect in the signal ratio in the repeat runs, not every such curve was filed as active; the % refers to the signal ratio; also: series mostly up to about 77 µM)
In short: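 Reporter line: HEK 293T with stably integrated SBE-controlled beta-lactamase. Compound exposure lasts 5 hr at 37 C and 5% CO2; substrate loading follows for 2 hr at room temperature, with emission read at 460 and 530 nm.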

[9] = biological target: Thyrotropin-releasing hormone receptor (Homo sapiens) (UniProt P34981); assay: qHTS assay to identify small molecule antagonists of the thyrotropin-releasing hormone receptor (TRHR) signaling pathway (AID 1346877; active = well fitted inhibition curve with a large enough effect in the repeat runs, not every such curve was filed as active; also: series mostly up to about 51 µM)
Thyrotropin-releasing hormone receptor (Homo sapiens), sequence (P34981 whole entry, looked up): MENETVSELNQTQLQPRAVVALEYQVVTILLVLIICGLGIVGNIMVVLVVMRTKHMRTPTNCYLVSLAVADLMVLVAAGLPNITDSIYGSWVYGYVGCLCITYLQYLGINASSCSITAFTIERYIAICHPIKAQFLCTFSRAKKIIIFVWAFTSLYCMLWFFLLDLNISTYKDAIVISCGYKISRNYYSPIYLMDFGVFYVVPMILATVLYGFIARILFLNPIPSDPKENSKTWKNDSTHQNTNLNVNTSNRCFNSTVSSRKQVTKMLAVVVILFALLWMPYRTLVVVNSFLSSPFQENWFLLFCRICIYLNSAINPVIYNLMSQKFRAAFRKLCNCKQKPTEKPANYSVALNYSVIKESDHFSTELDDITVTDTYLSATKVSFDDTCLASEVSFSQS
In short: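 TRHR-expressing HEK293 cells were seeded, cultured 18 h at 37 °C, then loaded with calcium dye for 2 h. Compounds were pre-incubated 5 min at room temperature before 1 nM TRH (final) was added, and kinetic fluorescence was recorded for 3 min.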

[10] = biological target: Thyrotropin-releasing hormone receptor (Homo sapiens) (UniProt P34981); assay: qHTS assay to identify small molecule agonists of the thyrotropin-releasing hormone receptor (TRHR) signaling pathway (AID 1346891; calls by dose curve; also: series mostly up to about 58 µM)
In short: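 Cells: TRHR-Hek293, seeded and incubated 18 h. Dye loading: 2 h at 37 °C. Compound added from DMSO stock by pin tool. Read-out: kinetic calcium fluorescence over 3 min.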

[11] = Human pregnane X receptor (PXR) small molecule agonists, qHTS cell viability counter screen (AID 1346977); also: nearly all actives have a fitted effect of over 50% in size; also: potency is read from the fitted curve at half-maximal effect
In short: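 Cytotoxicity counter screen run in the same wells as the PXR luciferase assay, using PXR-Luc HepG2 cells in charcoal-stripped serum medium. Viability: CellTiter-Fluor fluorescence after 24hr compound treatment.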

[12] = Caspase-3/7 induction in HepG2 cells by small molecules, qHTS assay (AID 1346978); also: nearly all actives have a fitted effect of over 15% in size; also: potency is read from the fitted curve at half-maximal effect
In short: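 Wild-type HepG2 cells (2,000/well) were settled 5 h at 37 C, 5% CO2, then exposed to compounds in DMSO for 17 h. Caspase-3/7 activity was read by luminescence 30 min after adding Caspase-Glo 3/7 reagent at room temperature.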

[13] = Caspase-3/7 induction in CHO-K1 cells by small molecules, qHTS cell viability counter screen (AID 1346979); also: nearly all actives have a fitted effect of over 35% in size; also: potency is read from the fitted curve at half-maximal effect
In short: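 Cytotoxicity counter screen run in parallel with the caspase-3/7 assay: CHO-K1 cells, 16hr compound treatment at 37C, then CellTiter-Fluor for 1hr before fluorescence reading.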

[14] = Caspase-3/7 induction in CHO-K1 cells by small molecules, qHTS assay (AID 1346980); also: nearly all actives have a fitted effect of over 15% in size
In short: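 Wild-type cells were seeded at 1,500 per well and settled 5 hr at 37 C, 5% CO2, then exposed to DMSO-dissolved compounds for 17 hr. Caspase-Glo 3/7 reagent was added, and luminescence was read after 30min at room temperature.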

[15] = Caspase-3/7 induction in HepG2 cells by small molecules, qHTS cell viability counter screen (AID 1346981); also: nearly all actives have a fitted effect of over 30% in size; also: potency is read from the fitted curve at half-maximal effect
In short: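 Wild-type HepG2 cells (2,000/well) were allowed to settle for 5 hr at 37 C, 5% CO2, then dosed with compounds in DMSO by pin transfer. After 16 hr at 37 C, CellTiter-Fluor was added and fluorescence read 1 hr later.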

[16] = biological target: Nuclear receptor subfamily 1 group I member 2 (Homo sapiens) (UniProt O75469); assay: Human pregnane X receptor (PXR) small molecule agonists, qHTS assay (AID 1346982); also: nearly all actives have a fitted effect of over 35% in size; also: potency is read from the fitted curve at half-maximal effect
Nuclear receptor subfamily 1 group I member 2 (Homo sapiens), sequence (O75469 whole entry, looked up): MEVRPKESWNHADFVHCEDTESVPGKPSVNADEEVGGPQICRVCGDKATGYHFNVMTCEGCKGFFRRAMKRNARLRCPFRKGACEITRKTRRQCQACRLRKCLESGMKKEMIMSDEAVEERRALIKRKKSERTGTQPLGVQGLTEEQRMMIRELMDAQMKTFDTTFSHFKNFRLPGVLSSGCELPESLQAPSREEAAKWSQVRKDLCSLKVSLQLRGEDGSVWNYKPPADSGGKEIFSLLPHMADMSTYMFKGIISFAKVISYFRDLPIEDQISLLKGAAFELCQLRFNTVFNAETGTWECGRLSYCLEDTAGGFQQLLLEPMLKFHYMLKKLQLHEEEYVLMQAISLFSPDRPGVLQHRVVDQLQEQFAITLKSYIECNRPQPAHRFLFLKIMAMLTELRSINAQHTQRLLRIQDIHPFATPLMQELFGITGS
In short: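 PXR-Luc HepG2 cells (CYP3A4 promoter-driven luciferase) were seeded in medium with 5% charcoal-stripped FBS, left 5 hr at 37 C, then exposed to compounds in DMSO for 24 hr. Luminescence was read after ONE-Glo addition.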

[17] = biological target: Progesterone receptor (Homo sapiens) (UniProt P06401); assay: qHTS assay to identify small molecule agonists of the progesterone receptor (PR) signaling pathway (AID 1346784; calls by dose curve; also: nearly all actives have a fitted effect of over 30% in size)
In short: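 Cells (PR-UAS-bla HEK 293T, GripTite) were plated in assay medium containing 2% charcoal-stripped FBS and incubated 6 hr. Test compounds in DMSO were added for 16 hr at 37C. FRET substrate was then loaded for 2 hr at room temperature before fluorescence reading.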

[18] = biological target: Nuclear receptor subfamily 1 group I member 2 (Rattus norvegicus) (UniProt Q9R1A7); assay: Rat pregnane X receptor (rPXR) activation by small molecules, qHTS assay (AID 1346983); settings: rPXR luciferase reporter cells, One-Glo luminescence, 24 h; stronger effect = higher value; also: nearly all actives have a fitted effect of over 20% in size
Nuclear receptor subfamily 1 group I member 2 (Rattus norvegicus), sequence (Q9R1A7 whole entry, looked up): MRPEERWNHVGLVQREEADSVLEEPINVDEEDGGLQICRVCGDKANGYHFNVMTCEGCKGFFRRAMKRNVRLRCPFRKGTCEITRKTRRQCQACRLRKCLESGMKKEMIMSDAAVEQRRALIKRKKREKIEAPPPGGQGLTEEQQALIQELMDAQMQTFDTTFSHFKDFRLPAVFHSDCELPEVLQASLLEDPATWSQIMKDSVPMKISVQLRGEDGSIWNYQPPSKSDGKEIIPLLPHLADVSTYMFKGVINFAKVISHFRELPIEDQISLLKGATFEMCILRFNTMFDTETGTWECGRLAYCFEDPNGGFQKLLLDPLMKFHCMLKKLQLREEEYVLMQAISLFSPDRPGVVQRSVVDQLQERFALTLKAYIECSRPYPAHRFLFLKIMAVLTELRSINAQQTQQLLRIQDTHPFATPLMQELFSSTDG
In short: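 Cell-based rPXR luciferase reporter assay, 2,000 cells per well, rested 5hr at 37 C before compound addition in DMSO, then 24 hr at 37 C. One-Glo reagent was added and luminescence read after 30 min at room temperature.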

[19] = biological target: Nuclear receptor subfamily 1 group I member 2 (Homo sapiens) (UniProt O75469); assay: CYP3A4 induction through human pregnane X receptor (PXR) by small molecules, qHTS assay (AID 1346984); also: nearly all actives have a fitted effect of over 40% in size
In short: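 DPX-2 cells (HepG2 co-transfected with PXR and CYP3A4 promoter-luciferase) treated with compounds 24 h at 37C; luciferin-IPA CYP3A4 substrate 3uM final added for 3 h, then One-Glo; luminescence read. qHTS format.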

[20] = biological target: Nuclear receptor subfamily 1 group I member 2 (Homo sapiens) (UniProt O75469); assay: Human pregnane X receptor (PXR) activation by small molecules, qHTS assay (AID 1346985); also: nearly all actives have a fitted effect of over 40% in size
In short: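 DPX-2 cells (HepG2 co-transfected with a PXR response element and a CYP3A4-promoter luciferase construct) were seeded at 2,000 per well, rested 5 hr at 37C, then exposed to DMSO-dissolved compounds for 24 hr. Activation was read as luciferase luminescence.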

| SMILES | outcome [1] | Potency [2] | Potency [3] | Potency [4] | Potency [5] | Potency [6] | Potency [7] | outcome [8] | Potency [9] | Potency [10] | Potency [11] | Potency [12] | Potency [13] | Potency [14] | Potency [15] | Potency [16] | Potency [17] | max activation [18] | outcome [19] | outcome [20] |
| --- | --- | --- | --- | --- | --- | --- | --- | --- | --- | --- | --- | --- | --- | --- | --- | --- | --- | --- | --- | --- |
| COc1ccc(C=O)cc1 | inactive | inactive | inactive | inactive | inactive | inactive | inactive | inactive | inactive | inactive | inactive | inactive | inactive | inactive | inactive | inactive |  |  |  |  |
| CCOc1cc(C=O)ccc1O | inactive | inactive | inactive | inactive | inactive | inactive | inactive | inactive | inactive | inactive | inactive | inactive |  | inactive | inactive | inactive |  |  |  |  |
| NNC(N)=S | inactive | inactive | 11.3 µM (active) and 21.7 µM (active) | 12.7 µM (active) and 24.3 µM (active) | 43.3 µM (active) | inactive | inactive | inactive | inactive | inactive | inactive and 30.6 µM (active) | inactive | 25.3 µM (active) and 48.6 µM (active) |  | inactive | 56.6 µM (active) and 21.7 µM (active) |  |  |  |  |
| Cc1cccc(N)c1N | inactive | inactive |  | inactive | inactive | inactive | inactive | inactive | inactive | inactive | inactive | inactive | inactive | inactive | inactive | 26.4 µM (active) and 54.5 µM (active) | inactive |  |  |  |
| CCOC(=O)C(C)OC(=O)c1cc(Oc2ccc(C(F)(F)F)cc2Cl)ccc1[N+](=O)[O-] (configuration not stated) | inactive | inactive | 30.5 µM (active) |  |  | inactive | inactive | inactive | inactive | inactive | inactive | inactive |  | inactive | inactive | 30.5 µM (active) | inactive |  |  |  |
| Nc1ccc(Cl)cc1N | inactive | inactive |  | inactive | inactive | inactive | inactive |  | inactive | inactive | inactive | 22.6 µM (active) and 8.89 µM (active) |  | inactive | 7.92 µM (active) | 31.9 µM (active) and 4.33 µM (active) | inactive |  |  |  |
| CC(C)NC(C)C | inactive | inactive | inactive | inactive | inactive | inactive | inactive | inactive | inactive | inactive | inactive | inactive |  | inactive | inactive | inactive |  | -0.504% (inactive) | inactive | inactive |
| CCCCC(CC)COC(=O)c1ccc(C(=O)OCC(CC)CCCC)c(C(=O)OCC(CC)CCCC)c1 (configuration not stated) | inactive | inactive | inactive | inactive | inactive | inactive | inactive | inactive | inactive | inactive | inactive | inactive |  | inactive | inactive | inactive |  |  |  |  |
| O=[N+]([O-])c1ccc(O)c([N+](=O)[O-])c1 | inactive | 30.8 µM (active) and 27.3 µM (active) | inactive |  |  | inactive | inactive | inactive | inactive | inactive | 24.4 µM (active) and 54.5 µM (active) | inactive | 48.8 µM (active) and 54.5 µM (active) | inactive | 54.7 µM (active) and 61.1 µM (active) | inactive | inactive |  |  |  |
| O=C(NC(=O)c1c(F)cccc1F)Nc1ccc(Cl)cc1 | inactive | inactive | inactive | inactive | inactive | inactive | inactive | inactive |  |  | inactive | inactive |  | inactive | inactive | 2.44 µM (active) and inactive | inactive |  |  |  |
| Oc1cc(Cl)ccc1Cl | inactive | inactive | inactive | inactive | inactive | inactive | inactive | inactive | inactive | inactive | inactive | inactive | inactive | inactive | inactive | inactive |  |  |  |  |
| O=C(CCl)c1ccccc1 | inactive | inactive | inactive | inactive | inactive | inactive | inactive | inactive |  |  | inactive | inactive | 68.6 µM (active) | inactive | inactive | 62 µM (active) |  |  |  |  |
